This passage reports AC50 results from PubChem BioAssay AID2284099 (EPA ToxCast).

Activity calls are given as the source filed them. How the source made its calls: active means hit-call score of the fitted dose curve at least 0.9, where 1 is the maximum; inactive means score below 0.9.

Chain of human JAK2 Tyrosine Kinase, JAK2 (gene 3717) (O60674 whole entry, looked up): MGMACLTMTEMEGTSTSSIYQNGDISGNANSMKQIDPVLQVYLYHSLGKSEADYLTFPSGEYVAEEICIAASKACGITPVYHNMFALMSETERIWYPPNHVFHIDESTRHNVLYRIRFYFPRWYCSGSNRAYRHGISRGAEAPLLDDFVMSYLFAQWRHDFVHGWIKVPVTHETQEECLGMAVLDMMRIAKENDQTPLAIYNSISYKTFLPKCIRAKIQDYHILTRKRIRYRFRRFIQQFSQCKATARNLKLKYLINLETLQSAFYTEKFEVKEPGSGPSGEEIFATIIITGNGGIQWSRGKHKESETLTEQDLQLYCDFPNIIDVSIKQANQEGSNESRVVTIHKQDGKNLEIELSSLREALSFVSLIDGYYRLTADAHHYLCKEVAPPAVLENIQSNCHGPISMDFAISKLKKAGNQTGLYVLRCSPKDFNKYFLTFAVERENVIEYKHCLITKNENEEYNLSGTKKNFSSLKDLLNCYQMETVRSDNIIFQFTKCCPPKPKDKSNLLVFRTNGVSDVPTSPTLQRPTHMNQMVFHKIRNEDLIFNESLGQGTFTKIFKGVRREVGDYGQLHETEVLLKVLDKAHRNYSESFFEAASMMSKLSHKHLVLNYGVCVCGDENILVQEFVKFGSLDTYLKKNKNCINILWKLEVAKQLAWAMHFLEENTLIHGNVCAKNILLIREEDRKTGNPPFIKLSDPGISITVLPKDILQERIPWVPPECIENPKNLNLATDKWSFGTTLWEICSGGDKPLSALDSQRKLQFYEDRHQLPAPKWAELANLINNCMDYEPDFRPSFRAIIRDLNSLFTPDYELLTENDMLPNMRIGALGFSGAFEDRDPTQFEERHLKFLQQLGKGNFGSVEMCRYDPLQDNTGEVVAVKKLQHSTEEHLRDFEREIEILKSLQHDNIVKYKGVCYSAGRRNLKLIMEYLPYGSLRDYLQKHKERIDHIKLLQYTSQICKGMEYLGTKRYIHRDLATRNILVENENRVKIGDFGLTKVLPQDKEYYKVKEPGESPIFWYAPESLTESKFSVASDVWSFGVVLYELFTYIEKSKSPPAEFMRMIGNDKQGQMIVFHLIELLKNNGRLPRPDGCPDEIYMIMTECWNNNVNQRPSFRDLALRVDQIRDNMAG

The experiment concerns the target human JAK2 Tyrosine Kinase, JAK2 (gene 3717) (UniProt O60674). In words: ERF_FR_ENZ_hJAK2: Eurofins (ERF) Enzymatic Radiometric [Km ATP] KinaseProfiler LeadHunter Assay for human JAK2 Tyrosine Kinase. As for the experimental part: ERF_FR_ENZ_hJAK2 is a biochemical, single-readout assay that uses extracted gene-proteins in a cell-free assay. Measurements were taken 1 hour after chemical dosing in a 96-well plate. See JAK2 Human TK Kinase Enzymatic LANCE Assay [Km ATP], Cerep.ERF_FR_ENZ_hJAK2 is an assay component calculated from the ERF_FR_ENZ_hJAK2 assay. It is designed to measure enzyme activity using a type of enzyme reporter as detected by fluorescence intensity with LANCE technology.Data from the assay component ERF_FR_ENZ_hJAK2 was analyzed at the assay endpoint, ERF_FR_ENZ_hJAK2, in the positive analysis fitting direction relative to DMSO as the negative control and baseline of activity. Using a type of enzyme reporter, loss-of-signal activity can be used to understand changes in enzymatic activity as they relate to gene JAK2. To generalize the intended target to other relatable targets, this assay endpoint is annotated to the kinase intended target family, where the subfamily is non-receptor tyrosine kinase.
JAK2 (h) is incubated with 8 mM MOPS pH 7.0, 0.2 mM EDTA, 100 uM […], 10 mM MgAcetate and [gamma-33P]-ATP (specific activity and concentration as required). The reaction is initiated by the addition of the Mg/ATP mix. After incubation for 40 minutes at room temperature, the reaction is stopped by the addition of phosphoric acid to a concentration of 0.5%. […]
Consider `O=C(/C=C/c1ccc(O)cc1)CC(=O)/C=C/c1ccc(O)cc1`, for which the AC50 is 2.51 µM (active).
